Screen size: about 310,000 compounds; about 14,000 (4.5%) showed an effect of 50% or more. Effects have a minus sign here. The sample as a whole holds a higher share of strong results than the screen did.
Biological target: human ether-à-go-go-related gene (hERG) potassium channel (human, UniProt Q12809)
Test: primary screen, population patch clamp on CHO cells stably expressing hERG; higher = less effect of the substance
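Also: peak tail current of the secondary pulse compared with the same well before compound.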

Chain of human ether-à-go-go-related gene (hERG) potassium channel (Q12809 whole entry, looked up): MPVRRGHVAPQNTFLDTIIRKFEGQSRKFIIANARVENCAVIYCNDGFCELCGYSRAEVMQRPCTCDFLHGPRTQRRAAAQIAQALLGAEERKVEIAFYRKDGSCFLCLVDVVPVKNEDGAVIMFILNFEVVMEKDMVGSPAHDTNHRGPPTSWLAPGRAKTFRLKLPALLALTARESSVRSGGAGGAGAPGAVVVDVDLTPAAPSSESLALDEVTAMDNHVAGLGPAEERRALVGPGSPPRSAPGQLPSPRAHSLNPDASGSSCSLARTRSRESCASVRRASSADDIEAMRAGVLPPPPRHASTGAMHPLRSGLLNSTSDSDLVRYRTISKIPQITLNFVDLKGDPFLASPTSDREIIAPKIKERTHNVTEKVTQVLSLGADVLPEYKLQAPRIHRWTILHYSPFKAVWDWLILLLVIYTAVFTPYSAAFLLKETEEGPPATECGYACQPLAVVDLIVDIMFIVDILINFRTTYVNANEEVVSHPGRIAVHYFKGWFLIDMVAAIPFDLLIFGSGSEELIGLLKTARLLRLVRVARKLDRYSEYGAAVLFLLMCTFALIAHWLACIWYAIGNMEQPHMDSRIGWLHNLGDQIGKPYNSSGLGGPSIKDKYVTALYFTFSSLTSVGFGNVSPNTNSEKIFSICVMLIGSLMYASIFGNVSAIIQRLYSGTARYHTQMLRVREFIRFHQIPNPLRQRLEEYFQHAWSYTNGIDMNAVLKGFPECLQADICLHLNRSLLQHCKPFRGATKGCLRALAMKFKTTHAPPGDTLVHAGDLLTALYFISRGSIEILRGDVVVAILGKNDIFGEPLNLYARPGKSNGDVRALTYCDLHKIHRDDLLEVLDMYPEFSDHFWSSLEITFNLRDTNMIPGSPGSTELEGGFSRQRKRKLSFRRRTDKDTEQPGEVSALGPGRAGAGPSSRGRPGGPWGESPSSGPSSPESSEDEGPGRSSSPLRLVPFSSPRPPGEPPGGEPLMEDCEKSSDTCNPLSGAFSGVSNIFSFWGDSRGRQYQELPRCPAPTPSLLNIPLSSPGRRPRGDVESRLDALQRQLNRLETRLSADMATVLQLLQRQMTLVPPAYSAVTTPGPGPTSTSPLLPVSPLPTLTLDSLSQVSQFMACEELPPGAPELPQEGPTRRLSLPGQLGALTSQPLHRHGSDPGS

Structure (SMILES) | hERG current change (%, negative = inhibition) at 10uM
Cc1nc(Nc2ccc(C(=O)O)cc2)nc(Nc2ccc(C(=O)O)cc2)c1[N+](=O)[O-] | 15.3%
O=C(NC(=S)Nc1ccc2ncccc2c1)c1ccccc1 | 2.36%
CC(=O)c1cccc(CN2CCN(CCC(C)C)C(CCO)C2)c1 (stereo not drawn) | -29%
COc1ccc(C2=NN(C(=O)CN3CCCCC3)C(c3ccc(C)cc3)C2)cc1 (stereo not drawn) | -54.9%
CCn1c(Cc2ccccc2)nnc1SCC(=O)Nc1ccc(N2CCOCC2)c(Cl)c1 | -5.94%
COc1ccc(C(=O)N(C)Cc2ccccn2)cc1OC1CCN(C(C)C)CC1 | 9.45%
COc1ccc(CCN(C)C2CCCN(S(=O)(=O)C(C)C)C2)cc1OC (stereo not drawn) | -20.2%
CCOc1ccc(NC(=O)CN2CCc3ccccc3C2)cc1 | -6.01%
CCOc1ccc(CN2CCN(Cc3cccc4nonc34)CC2CCO)cc1 (stereo not drawn) | -77.1%
Cn1c(Br)nc2c1c(=O)n(CC(O)COc1ccccc1)c(=O)n2C (stereo not drawn) | -1.54%
O=C(NCc1ccccc1)C1=C[C@H](C2CCCCC2)C[C@H](OCCCCO)O1 | -3.07%
O=C(CCCCn1c(=O)[nH]c2ccccc2c1=O)NC1CCN(Cc2ccccc2)CC1 | -18.9%
CCC1CCCCN1CCCNC(=O)c1ccc(CS(=O)(=O)c2ccccc2C)o1 (stereo not drawn) | -26.5%
COc1ccc(C2CC(c3cccs3)=NN2C(=O)CSc2nc(=O)n3ccc(C)cc3n2)cc1 (stereo not drawn) | -65.4%
CCCCc1n(CC(=O)c2ccc(Cl)cc2)c2ccccc2[n+]1C.[Br-] | 8.02%
CC(C)CC(C(=O)OCC(=O)c1c(N)n(C)c(=O)n(C)c1=O)N1C(=O)c2ccccc2C1=O (stereo not drawn) | -27%
O=Cc1cn(CCC(=O)O)nc1-c1cccc(Br)c1 | 24.2%
CCN1CCCC(OC(=O)Nc2ccccc2)C1 (stereo not drawn) | 2.47%
NC(=O)C1CCN(c2oc(-c3ccc(F)cc3)nc2S(=O)(=O)c2ccccc2)CC1 | -17.4%
O=C(Nc1ccccc1F)C1CCCN(S(=O)(=O)c2ccccc2)C1 (stereo not drawn) | -10.3%
CCOC(=O)CSc1nc(-c2ccncc2)ccc1C#N | -61.6%
O=C(NCCc1c[nH]c2ccccc12)c1ccccc1 | 4.79%
Cc1ccccc1Cn1c2ccccc2c2cnn(CC(=O)NCCCN3CCN(C)CC3)c(=O)c21 | -3.23%
COc1ccc(N2CCN(Cc3nc(-c4ccccc4)no3)CC2)cc1 | 8.23%
CC(=O)Nc1nc(CC(C)C)cc(-c2ccccc2)c1C#N | 4.98%
Cc1ccc(S(=O)(=O)N(C)C)cc1NC(=O)C1Cc2ccccc2CN1C(=O)c1ccco1 (stereo not drawn) | -9.91%

Structure (SMILES) | hERG current change (%, negative = inhibition) at 10uM
C1=C(c2ccccc2)Nc2ncnn2C1c1ccccc1 (stereo not drawn) | -5.26%
Cc1ccc2cc3cc(C(=O)NCCN4CCOCC4)oc3nc2c1 | -14.5%
Cc1c(CN2CCC(n3nccc3NC(=O)C3CC3)CC2)[nH]c2ccccc12 | -61%
CCn1nc(CC(=O)O)c2ccccc2c1=O | 22.9%
COc1ccc(CNC(=O)CN(Cc2ccc(OC)cc2)C(=O)c2csnn2)cc1 | -57.5%
OCCC1CN(Cc2nc3ccccc3s2)CCN1C1CCCCC1 (stereo not drawn) | -60%
COc1ccc(S(=O)(=O)N2CCCCCC2)cc1C(=O)NCCc1ccc(F)cc1 | -31.4%
Cc1nn(C)c(C)c1NC(=O)/C(C#N)=C\N(C)C | 12.6%
COC(=O)C1=CO[C@@H](C)[C@H]2CN3CCc4c([nH]c5ccccc45)[C@@H]3C[C@H]12.Cl | -20.2%
CC[C@H]1CC2CN3CCc4c([nH]c5ccccc45)C(C(=O)OC)(C2)C13.Cl (stereo partly drawn) | -2.97%
C=CCn1c2ccccc2c2nnc(SCc3ccc4nonc4c3)nc21 | 0.592%
COc1ccc(NC(=O)c2cc3ccccc3o/c2=N\NS(=O)(=O)c2ccc(C)cc2)cc1 | -13.6%
COc1ccc2c(c1)c1nc3ccccc3nc1n2Cc1ccc(OC(C)C)c(OC)c1 | -0.905%
O=C(CNC(=O)c1cccc(Br)c1)NCCc1nc2ccccc2[nH]1 | 5.59%
Cc1noc(C)c1COc1ccccc1C(=O)NCCc1ccc(Cl)cc1 | -20.8%
COc1ccccc1/C=C/C(=O)N1CCC(c2ccccc2)C1 (stereo not drawn) | -4.29%
O=C(CN1CCN(S(=O)(=O)c2ccc(Br)cc2)CC1)c1ccc(O)c(O)c1 | -76.8%
O=S(=O)(Nc1nc2ccccc2s1)c1ccc(Br)s1 | -5.3%
Cc1ccc2nc(/N=C(\N)NC(=O)NC3CCCCC3)nc(C)c2c1 | -76.4%
Br.CC1CCN(Cc2nnnn2-c2cccc([N+](=O)[O-])c2)CC1 | -10.8%
Br.CC(C)(C)C(=O)CN1C2=NCCN2c2ccccc21 | -32.1%
CC1CCN(CC(O)COc2ccc(F)cc2)CC1 (stereo not drawn) | -37.7%
Cc1ccc(C(=O)N/C(=C\c2cn(S(=O)(=O)N(C)C)c3ccccc23)C(=O)NCCCn2ccnc2)cc1 | -28.6%
COC(=O)c1ccc(CN2CCCC(CO)(Cc3ccc(F)cc3F)C2)cc1 (stereo not drawn) | -42.3%
COc1ccc(CNC(=O)CCC(=O)N2CCN(C(C)=O)CC2)cc1 | 14.3%
